Experimental data: PubChem BioAssay (NCI)
This is part of a sample that, as a whole, favours compounds with a hit. Of some 83,000 tested, about 20% had one in any assay.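 How to read the values: 0–100, growth inhibition (40 = 60% inhibited); 0, no net growth; -100 to 0, cell death (-40 = 40% of starting cells died; -100 = all dead).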 A number with no mark means an inactive call. The source made the active and inactive calls.

Tested on: CCRF-CEM leukemia
Test: NCI-60 one-dose screen, 48 h (100 = growth as untreated, 0 = no growth, -100 = all killed)
Settings: 10 µM unless noted
Method: Growth inhibition of the CCRF-CEM human tumor cell line is measured as a screen for anti-cancer activity. Cells are grown in 96 well plates and exposed to the test compound for 48 hours. Compounds are tested at a single concentration, which is 10^-5 M for most compounds. The reported endpoint is percent growth (GI% or GIPRCNT), where numbers from 0 - 100% represent growth inhibition, and numbers from -100% - 0 represent cell death. For example, a value of 40 represents 60% growth inhibition. A value of 0 means no net growth occurred over the course of the experiment. A value of -40 indicates 40% of cells at the beginning of the experiment died by the end of the experiment. A value of -100 means all cells are dead at the end of the experiment.
NCI-60 Human Tumor Cell Lines Screen was performed using the standard one-dose NCI protocol, which is described in more detail at https://dtp.cancer.gov/discovery_development/nci-60/default.htm.
Compounds with GIPRCNT values below 10 were considered active. Activity score was based on GIPRCNT using the following formula: […]
Score is 0 for GIPRCNT values of 100 or above, 50 for GIPRCNT values of 0, and 100 for GIPRCNT values of -100.

SMILES	growth
O=C(Nc1cc(Cl)cc(Cl)c1)Nc1ccc2oc(=O)ccc2c1	24.9%
CS(=O)(=O)c1ccc2c(c1)c1c(n2S(=O)(=O)c2ccc(Cl)cc2)CCCC1	27.3%
Nc1n[nH]c2cccc(C#Cc3cccc(NC(=O)c4cccc(OC(F)(F)F)c4)c3)c12	76.2%
C=C1C(=O)O[C@@H]2C[C@@H](C)[C@H](OC)CC(=O)[C@](C)(OC(C)=O)C[C@H](OC(=O)/C(C)=C\C)[C@@H]12	-12.7% (active)
C/C(=C(/C)C1CC1CCN(C(=O)c1ccccn1)S(=O)(=O)c1ccc(C)cc1)C1CCCCC1 (stereo not given)	92.5%
CCOC(=O)/C(F)=C/C1CC1CCc1cccc(C(F)(F)F)c1 (stereo not given)	110%
CN1C(=O)/C(=C/C=C/c2ccco2)SC1=S	60.8%
Cc1ccc(NC(=O)N[C@@H](Cc2cc(F)cc(F)c2)C(=O)NC2C(=O)N3CCC[C@H]3C(=O)N3CCCC[C@H]3C(=O)N[C@@H](C)C(=O)N3C[C@H](C)C[C@H]3C(=O)O[C@H]2C)c(F)c1 (stereo not given in full)	34.2%
C=CCn1c(SCC(=O)Nc2cccc(C(=O)/C=C/c3ccc(Br)cc3)c2)nc2ccccc2c1=O	95.5%
Oc1ccc(CSc2nnc(-c3ccc(Br)cc3)o2)c2cccnc12	15.2%
Oc1ccc(CSc2nnc(-c3ccncc3)o2)c2cccnc12	26%
Cc1ccc(-n2cc(/C=C/C(=O)c3ccc(S(C)(=O)=O)cc3)c(-c3ccc(S(C)(=O)=O)cc3)n2)cc1	77.5%
CC(C)(C)n1nnnc1C(Nc1nccs1)c1cc2cccc3ccc4cccc1c4c32 (stereo not given)	98.7%
O=c1[nH]c(CNc2ccc(NCc3c(-c4ccccc4)no[n+]3[O-])cc2)nc2c1cnn2-c1ccccc1	57.9%
C/C(=C(/c1ccc(O)cc1)c1ccc(OCCN2CCCCCC2)cc1)c1ccccc1	60%
CCOC(=O)C1=C(C)N=C2Sc3ccccc3N2C1c1ccccc1 (stereo not given)	86.2%
COc1cc(C(=O)c2cc(C(C)=O)c3c4ccccc4ccn23)cc(OC)c1OC	48.9%
Cc1ccc(Nc2ncnc3c2c(C)nn3-c2ccc([N+](=O)[O-])cc2)cc1	79.8%
CS(=O)(=O)c1ccc2c(c1)c1c(n2C(=O)c2ccc(Cl)cc2)CCCC1	25.4%
Nc1ccc(-c2nnc(SCc3ccc(O)c4ncccc34)n2-c2ccccc2)cc1	20.7%

SMILES	growth
COc1cc(/C=N/Nc2ccnc3cc(Cl)ccc23)cc(OC)c1O	9.72% (active)
CCc1ccc(NC(=O)N[C@@H](Cc2cccc(C)c2)C(=O)N[C@@H]2C(=O)N3CCC[C@H]3C(=O)N3CCCC[C@H]3C(=O)N[C@@H](CO)C(=O)N3C[C@H](C)C[C@H]3C(=O)O[C@H]2C)c(F)c1	37.2%
COc1cc2c3c(n(CCCNC4CCCC4)c(=O)c2cc1OC)-c1cc2c(cc1C3=O)OCO2	-13.8% (active)
NS(=O)(=O)c1ccc(Nc2nc(N/N=C/c3ccc(F)cc3)nc(Nc3ccccc3)n2)cc1	20%
O=C1Nc2ccc(Br)cc2/C1=N\c1nnc(-c2ccc(Cl)cc2)o1	35.7%
CC(C)C(=O)Nc1ccc(-c2nc(-c3cccc(O)c3)c(-c3ccnc(Br)c3)[nH]2)cc1	17.3%
CC(=O)C1=NN(c2ccc(Cl)cc2)C(=O)CN1C	104%
O=C1c2c(c3c4cccnc4[nH]c3c3ccc4ccccc4c23)C(=O)N1CCN1CCNCC1	27.2%
O=c1cc(-c2ccccc2)nc2sc(-c3c[nH]c4ccc(F)cc34)nn12	88.4%
NCCN1CCN(c2nc(-c3ccccc3)nc3nc(-c4ccccc4)oc23)CC1	1.25% (active)
CC(=O)NC(C)(C)C(=O)N1CCC[C@H]1C(=O)NC(C)(C)C(=O)N[C@@H](C)C(=O)NC(C)(C)C(=O)NC(C)(C)C(=O)N[C@@H](CCC(N)=O)C(=O)NC(C)(C)C(=O)N[C@H](C(=O)NC(C)(C)C(=O)NCC(=O)N[C@@H](CC(C)C)C(=O)NC(C)(C)C(=O)N1CCC[C@H]1C(=O)N[C@H](C(=O)NC(C)(C)C(=O)NC(C)(C)C(=O)N[C@@H](CCC(N)=O)C(=O)N[C@@H](CCC(N)=O)C(=O)N[C@H](CO)Cc1ccccc1)C(C)C)C(C)C	36.3% [4.25 µM]
O=C(/C=C1\C=CN(CCCCO)c2ccccc21)n1ccc2ccccc21	102%
C[C@H]1[C@H](C)CC[C@]2(COC(=O)c3cccnc3)CC[C@]3(C)C(=CC[C@@H]4[C@@]5(C)CCCNC(C)(C)[C@@H]5CC[C@]43C)[C@H]12	50.1%
COc1ccc2oc3c4[nH]c5ccccc5c4c4c(c3c2c1)C(=O)N(O)C4=O	91.4%
Cc1cc(=O)n2nc(-c3c[nH]c4ccccc34)sc2n1	115%
COc1ccc(/C=C/C(=O)c2nnn(-c3ccc(C(=O)O)cc3)c2C)cc1OC	87.7%
NC(=O)c1c(NC(=O)c2cccc(OC(F)(F)F)c2)sc2c1CCC(=O)C2	8.53% (active)
CCN(CC)CCCC(C)NCC(=O)NC(c1ccc2c(c1)OCO2)c1cc(Cl)c2cccnc2c1O (stereo not given)	16.5%
CC(=O)NC(C)(C)C(=O)N1CCC[C@H]1C(=O)NC(C)(C)C(=O)N[C@@H](C)C(=O)NC(C)(C)C(=O)N[C@@H](C)C(=O)N[C@@H](CCC(N)=O)C(=O)NC(C)(C)C(=O)N[C@H](C(=O)NC(C)(C)C(=O)NCC(=O)N[C@@H](CC(C)C)C(=O)NC(C)(C)C(=O)N1CCC[C@H]1C(=O)N[C@H](C(=O)NC(C)(C)C(=O)NC(C)(C)C(=O)N[C@@H](CCC(N)=O)C(=O)N[C@@H](CCC(N)=O)C(=O)N[C@H](CO)Cc1ccccc1)C(C)C)C(C)C	62.8% [4.25 µM]
O=C(N/N=C\c1ccc(Cl)cc1)c1ccc2nc(-c3ccc(Br)cc3)[nH]c2c1	26.3%
